Several values for one entry are separate records, joined by “and”; a condition that tells them apart may be missing. Identical values can stand only once. The whole screen tested about 5,500 compounds, of which about 2,000 (36%) were called active. About 18% were inconclusive and are not listed. Rule as the data show it: active = normalized growth mostly below about 0.91 (no sharp cut-off); inconclusive = no clear call, values can overlap the other calls; inactive = mostly above about 0.92. The list shows a part of the results.
Test: chemical genetic growth profiling, strain panel (AID 1159580);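 also: tested at 20 µM; growth read once vehicle control cultures reached saturation at 30 °C; 1 = growth at the plate median or of vehicle wells; lower values mean less growth of the strain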
Conditions: S. cerevisiae deletion strains, growth OD

Measured: normalized growth

CO/N=C(\C(=O)N[C@@H]1C(=O)N2C(C(=O)O)=C(COC(C)=O)CS[C@H]12)c1csc(N)n1
inactive: locus YAL021C, strain ccr4, hits give low values 0.961 | locus YAL026C, strain drs2, hits give low values 0.983 | locus YAL030W, strain snc1, hits give low values 0.983 | locus YBL061C, strain skt5, hits give low values 0.993 | locus YBR009C, strain hhf1, hits give low values 0.973 | locus YBR021W, strain FUR4, hits give low values 1 | locus YBR023C, strain chs3, hits give low values 1.02 | locus YBR171W, strain sec66, hits give low values 0.993 | locus YBR229C, strain ROT2, hits give low values 0.954 | locus YBR231C, strain swc5, hits give low values 0.975 | locus YBR279W, strain paf1, hits give low values 1 | locus YCL011C, strain gbp2, hits give low values 0.954 | locus YCL016C, strain dcc1, hits give low values 0.961 | locus YCL029C, strain bik1, hits give low values 0.998 | locus YCL061C, strain MRC1, hits give low values 0.964 | locus YCL069W, strain vba3, hits give low values 0.995 | locus YCR088W, strain abp1, hits give low values 0.985 | locus YDL005C, strain med2, hits give low values 0.992 | locus YDL035C, strain GPR1, hits give low values 0.959 | locus YDL040C, strain nat1, hits give low values 0.989 | locus YDL074C, strain BRE1, hits give low values 1.02 | locus YDL101C, strain DUN1, hits give low values 0.99 | locus YDL185W, strain tfp1, hits give low values 0.965 | locus YDL192W, strain arf1, hits give low values 0.982 | locus YDR001C, strain nth1, hits give low values 0.976 | locus YDR069C, strain doa4, hits give low values 0.996 | locus YDR101C, strain arx1, hits give low values 0.975 | locus YDR137W, strain rgp1, hits give low values 0.938 | locus YDR159W, strain sac3, hits give low values 0.985 | locus YDR162C, strain NBP2, hits give low values 0.954 | locus YDR195W, strain ref2 0.989 | locus YDR297W, strain sur2, hits give low values 0.986 | locus YDR318W, strain mcm21, hits give low values 0.996 | locus YDR334W, strain swr1, hits give low values 0.976 | locus YDR335W, strain msn5, hits give low values 0.992 | locus YDR388W, hits give low values 0.992 | locus YDR392W, strain spt3, hits give low values 0.896 | locus YDR502C, strain sam2, hits give low values 1 | locus YEL003W, strain gim4, hits give low values 1.02 | locus YEL037C, strain rad23, hits give low values 0.991 | locus YEL061C, strain CIN8 (second series), hits give low values 0.989 | locus YEL061C, strain CIN8, hits give low values 0.995 | locus YER015W, strain faa2, hits give low values 0.979 | locus YER016W, strain bim1, hits give low values 0.99 | locus YER110C, hits give low values 0.992 | locus YER111C, strain swi4, hits give low values 1 | locus YER155C, strain BEM2 (second series), hits give low values 0.965 | locus YER155C, strain BEM2, hits give low values 1 | locus YER167W, strain BCK2, hits give low values 1.02 | locus YFR010W, strain ubp6, hits give low values 0.97 | locus YGL078C, strain dbp3, hits give low values 0.998 | locus YGL086W, strain mad1, hits give low values 0.984 | locus YGL167C, strain pmr1, hits give low values 1.01 | locus YGL173C, strain kem1, hits give low values 1.01 | locus YGL227W, strain vid30, hits give low values 0.993 | locus YGL240W, strain doc1, hits give low values 0.996 | locus YGL248W, strain PDE1, hits give low values 1.02 | locus YGL253W, strain hxk2, hits give low values 1 | locus YGR135W, strain pre9, hits give low values 1.05 | locus YGR229C, strain SMI1, hits give low values 0.979 | locus YGR252W, strain gcn5, hits give low values 1.05 | locus YHR013C, strain ard1, hits give low values 0.94 | locus YHR027C, strain rpn1, hits give low values 0.987 | locus YHR030C, strain SLT2, hits give low values 0.988 and 1.01 | locus YHR079C, strain IRE1 (second series), hits give low values 0.998 | locus YHR079C, strain IRE1, hits give low values 0.992 | locus YHR094C, strain hxt1, hits give low values 0.994 | locus YHR129C, strain ARP1, hits give low values 0.99 | locus YHR142W, strain chs7, hits give low values 0.993 | locus YHR200W, strain rpn10, hits give low values 0.981 | locus YIL066C, strain RNR3, hits give low values 0.976 | locus YIL073C, strain SPO22, hits give low values 1.06 | locus YIL125W, strain kgd1, hits give low values 0.986 | locus YIR030C, strain dcg1, hits give low values 0.996 | locus YJL092W, strain hpr5, hits give low values 0.974 | locus YJL095W, strain BCK1 (second series), hits give low values 0.97 | locus YJL095W, strain BCK1, hits give low values 1.06 and 0.972 | locus YJL115W, strain asf1, hits give low values 0.968 | locus YJL129C, strain trk1, hits give low values 0.989 | locus YJL134W, strain LCB3, hits give low values 0.989 | locus YJL154C, strain vps35, hits give low values 0.968 | locus YJL164C, strain tpk1, hits give low values 0.975 | locus YJL166W, strain qcr8, hits give low values 1.01 | locus YJL168C, strain set2, hits give low values 0.991 | locus YJL187C, strain SWE1 (second series), hits give low values 1.01 | locus YJL187C, strain SWE1, hits give low values 0.984 | locus YJR043C, strain POL32, hits give low values 0.958 | locus YJR066W, strain TOR1, hits give low values 0.983 | locus YKL009W, strain mrt4, hits give low values 1.03 | locus YKL068W, hits give low values 0.986 | locus YKL085W, strain MDH1 (second series), hits give low values 0.994 | locus YKL085W, strain MDH1, hits give low values 0.994 | locus YKL160W, strain elf1, hits give low values 1.02 | locus YKL190W, strain CNB1, hits give low values 1 | locus YKR001C, strain vps1, hits give low values 0.992 | locus YKR026C, strain gcn3, hits give low values 0.964 | locus YKR091W, strain srl3, hits give low values 0.962 | locus YLL001W, strain dnm1, hits give low values 1.01 | locus YLL026W, hits give low values 0.996 | locus YLL041C, strain sdh2, hits give low values 1 | locus YLR027C, strain aat2, hits give low values 0.977 | locus YLR039C, strain RIC1, hits give low values 0.993 | locus YLR058C, strain SHM2, hits give low values 0.986 | locus YLR102C, strain apc9, hits give low values 0.997 | locus YLR113W, strain HOG1, hits give low values 0.99 | locus YLR221C, strain rsa3, hits give low values 1 | locus YLR258W, strain gsy2, hits give low values 0.974 | locus YLR262C, strain YPT6 (second series), hits give low values 1 | locus YLR262C, strain YPT6, hits give low values 0.954 | locus YLR268W, strain sec22, hits give low values 0.973 | locus YLR320W, strain mms22, hits give low values 0.96 | locus YLR330W, strain CHS5, hits give low values 0.988 | locus YLR342W, strain FKS1 (second series), hits give low values 0.995 | locus YLR342W, strain FKS1, hits give low values 0.994 | locus YLR357W, strain rsc2, hits give low values 1.03 | locus YLR370C, strain arc18, hits give low values 0.994 | locus YLR371W, strain rom2, hits give low values 0.994 | locus YLR384C, strain iki3, hits give low values 0.983 | locus YLR418C, strain cdc73, hits give low values 1.01 | locus YML016C, strain PPZ1, hits give low values 0.993 | locus YML032C, strain rad52, hits give low values 0.993 | locus YML120C, strain ndi1, hits give low values 0.989 | locus YML124C, strain tub3, hits give low values 0.993 | locus YMR058W, strain fet3, hits give low values 0.99 | locus YMR078C, strain ctf18, hits give low values 0.98 | locus YMR125W, strain sto1, hits give low values 1.02 | locus YMR129W, hits give low values 0.968 | locus YMR205C, strain PFK2, hits give low values 1 | locus YMR223W, strain ubp8, hits give low values 1.03 | locus YMR231W, strain pep5, hits give low values 0.999 | locus YMR307W, strain GAS1, hits give low values 1 | locus YNL067W, strain RPL9B, hits give low values 1.01 | locus YNL071W, strain lat1, hits give low values 0.989 | locus YNL128W, strain TEP1, hits give low values 0.996 | locus YNL183C, strain NPR1, hits give low values 0.91 | locus YNL209W, strain ssb2, hits give low values 0.99 | locus YNL233W, strain BNI4, hits give low values 1.03 | locus YNL248C, strain rpa49, hits give low values 0.977 | locus YNL250W, strain rad50, hits give low values 1.01 | locus YNL271C, strain bni1, hits give low values 1.01 | locus YNL298W, strain CLA4, hits give low values 0.989 | locus YNL307C, strain MCK1, hits give low values 0.994 | locus YNL322C, strain KRE1 (second series), hits give low values 0.971 | locus YNL322C, strain KRE1, hits give low values 1 | locus YNR049C, strain mso1, hits give low values 0.981 | locus YNR052C, strain pop2, hits give low values 0.992 | locus YOL006C, strain TOP1, hits give low values 1.15 | locus YOL012C, strain htz1 0.969 | locus YOL147C, strain pex11, hits give low values 1 | locus YOR001W, strain rrp6, hits give low values 1.01 | locus YOR061W, strain CKA2, hits give low values 0.976 | locus YOR069W, strain VPS5, hits give low values 0.988 | locus YOR070C, strain gyp1, hits give low values 0.995 | locus YOR080W, strain dia2, hits give low values 0.992 | locus YOR083W, strain WHI5, hits give low values 1.02 | locus YOR106W, strain vam3, hits give low values 0.997 | locus YOR136W, strain idh2, hits give low values 0.984 | locus YOR144C, strain elg1, hits give low values 0.99 | locus YOR184W, strain ser1, hits give low values 0.986 | locus YOR231W, strain MKK1, hits give low values 0.971 | locus YOR265W, strain rbl2, hits give low values 0.99 | locus YOR270C, strain vph1, hits give low values 1.05 | locus YOR290C, strain snf2, hits give low values 0.946 | locus YOR316C, strain cot1, hits give low values 0.984 | locus YPL051W, strain arl3, hits give low values 1.01 | locus YPL055C, strain LGE1, hits give low values 1.01 | locus YPL078C, strain atp4, hits give low values 0.968 | locus YPL106C, strain sse1, hits give low values 0.963 | locus YPL240C, strain hsp82, hits give low values 1.01 | locus YPL256C, strain CLN2, hits give low values 1 | locus YPR119W, strain clb2, hits give low values 0.991 | locus YPR141C, strain kar3, hits give low values 0.992 | locus YPR163C, strain tif3, hits give low values 0.988 | locus YPR167C, strain met16, hits give low values 0.998 | strain wtn01, hits give low values 0.999

Reference: PubChem BioAssay AID1159580 (chemical genetic matrix, 2015)
